“And” between values parts separate entries of the source, which are not always exact repeats. Equal values may be shown once. About 79,000 compounds went through this panel and 15% of them were active in at least one assay; those are over-represented in the sample as a whole. Some structures have more than one record in an assay (separate samples or runs), and their calls can disagree. The source made the active and inactive calls. Rule as the data show it: active = growth inhibition above about 70%; inactive = the rest.
Tests used:
[1] = NCI Yeast Anticancer Drug Screen. Data for the rad50 strain (AID 155);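 also: 0% = growth of vehicle-only cultures of the same strain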; conditions: S. cerevisiae rad50 strain growth inhibition, stronger effect = higher value
In short: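 Vehicle-treated cultures provide the reference for the growth inhibition reported for compound-exposed, repair-deficient yeast.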

[2] = NCI Yeast Anticancer Drug Screen. Data for the mec2-1 strain (AID 157); conditions: S. cerevisiae mec2-1 strain, stronger effect = higher value
In short: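 Cells of the genetically defined mec2-1 yeast strain are incubated with test compound. Inhibition of growth is calculated against vehicle-treated controls.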

[3] = NCI Yeast Anticancer Drug Screen. Data for the sgs1 mgt1 strain (AID 161);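 also: 0% = growth of cultures given vehicle only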; conditions: S. cerevisiae sgs1 mgt1 strain, stronger effect = higher value
In short: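 Read-out: growth inhibition vs vehicle controls. Cells: mutant yeast strain deficient in DNA damage repair.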

[4] = NCI Yeast Anticancer Drug Screen. Data for the cln2 rad14 strain (AID 165);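 also: 0% = growth equal to vehicle treated cultures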; conditions: S. cerevisiae cln2 rad14 strain, stronger effect = higher value
In short: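 The screen exposed genetically defined yeast (cln2 rad14) to test compounds and scored growth inhibition relative to vehicle-treated controls.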

[5] = NCI Yeast Anticancer Drug Screen. Data for the bub3 strain (AID 167); conditions: S. cerevisiae bub3 mutant strain, stronger effect = higher value
In short: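 Mutant yeast screening strain plus compound; vehicle-treated cultures serve as the 0% inhibition reference.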

[6] = NCI Yeast Anticancer Drug Screen. Data for the wt2 strain (AID 169); conditions: S. cerevisiae wt2 strain growth inhibition, stronger effect = higher value
In short: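 Steps: yeast strain treated with compound; growth recorded; inhibition calculated relative to cultures given vehicle alone.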

[7] = NCI Yeast Anticancer Drug Screen. Data for the mlh1 rad18 strain (AID 175); conditions: S. cerevisiae mlh1 rad18 strain growth inhibition, stronger effect = higher value
In short: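 Compound-treated yeast growth, normalised to vehicle controls. Strain bears defined DNA repair mutations.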

[8] = at 5.0 µM (retest, dose inferred, filed as 0.5)
[9] = at 50.0 µM (retest, dose inferred, filed as 5.0)

Measured: growth inhibition

OC(CF)(c1ccc(Cl)cc1)c1ccc(Cl)cc1
active: [1]; [9] 74% | [1]; at 50.0 µM 90.3% | [2]; [9] 75% | [2]; at 50.0 µM 92.5% | [3]; [9] 91% | [3]; at 50.0 µM 92.8% | [4]; [9] 97% | [4]; at 50.0 µM 91.4% | [5]; [9] 91% | [5]; at 50.0 µM 91% | [6]; at 33.0 µM 93% | [6]; at 100.0 µM 99% | [7]; [9] 75% | [7]; at 50.0 µM 89%
inactive: [1]; [8] 37% | [2]; [8] 24% | [3]; [8] 6% | [4]; [8] 39% | [5]; [8] 1% | [6]; at 1.2 µM 16% | [6]; at 3.7 µM 16% | [6]; at 11.0 µM 17% | [7]; [8] 39%

CC1=CC(=Nc2ccc(N(C)C)cc2)C=CC1=O
21.9% (inactive) and 84.1% (active): [3]; at 50.0 µM
inactive: [1]; [8] 1% | [1]; [9] 7% | [2]; [8] -5% | [2]; [9] 2% | [2]; at 50.0 µM 10.2% and 46.4% | [3]; [8] 1% | [3]; [9] 7% | [4]; [8] -3% | [4]; [9] -6% | [4]; at 50.0 µM -4.55% and 33.5% | [5]; [8] -1% | [5]; [9] -9% | [5]; at 50.0 µM -7% and 21.4%
-4.05% (inactive) and 78.8% (active): [1]; at 50.0 µM

c1ccc2nc3c(ccc4ccccc43)cc2c1
active: [1]; at 50.0 µM 86% | [2]; at 50.0 µM 75.9% | [3]; [9] 94% | [3]; at 50.0 µM 84.5% | [4]; [9] 91% | [5]; [9] 99% | [5]; at 50.0 µM 84% | [6]; at 33.0 µM 94% | [6]; at 100.0 µM 89% | [7]; at 50.0 µM 83%
inactive: [1]; [8] 22% | [1]; [9] 31% | [2]; [8] 41% | [2]; [9] 45% | [3]; [8] -17% | [4]; [8] 5% | [4]; at 50.0 µM 68.7% | [5]; [8] 0% | [6]; at 1.2 µM 18% | [6]; at 3.7 µM 16% | [6]; at 11.0 µM 64% | [7]; [8] 20% | [7]; [9] 49%

CSC1SCC2C(=O)N(C)C(C(C)C)C(=O)OCC(NC(=O)c3cnc4ccccc4n3)C(=O)NC(C)C(=O)N(C)C1C(=O)N(C)C(C(C)C)C(=O)OCC(NC(=O)c1cnc3ccccc3n1)C(=O)NC(C)C(=O)N2C (stereo unspecified)
2% (inactive) and 98% (active): [3]; [8]
7% (inactive) and 96% (active): [5]; [8]
4% (inactive) and 99% (active): [2]; [8]
8% (inactive) and 97% (active): [1]; [8]
active: [1]; [9] 98% and 97% | [1]; at 50.0 µM 98.8% and 91.2% | [2]; [9] 98% | [2]; at 50.0 µM 99.5% and 91.7% | [3]; [9] 98% | [3]; at 50.0 µM 98.8% and 93% | [4]; [9] 98% and 96% | [4]; at 50.0 µM 98.2% and 90.2% | [5]; [9] 98% and 97% | [5]; at 50.0 µM 98.7% and 90.3%
8% (inactive) and 94% (active): [4]; [8]

CC(C)N1CSC(=S)N(Cc2ccccc2)C1
active: [1]; [9] 91% | [1]; at 50.0 µM 77.7% | [2]; [9] 92% | [2]; at 50.0 µM 81.5% | [3]; [9] 98% | [4]; [9] 92% | [5]; [9] 92% | [5]; at 50.0 µM 88.2%
inactive: [1]; [8] 55% | [2]; [8] 46% | [3]; [8] -5% | [3]; at 50.0 µM 46.3% | [4]; [8] 56% | [4]; at 50.0 µM 19.5% | [5]; [8] 6% | [6]; at 1.2 µM 0% | [6]; at 3.7 µM 7% | [6]; at 11.0 µM 23% | [6]; at 33.0 µM 55% | [6]; at 100.0 µM 67% | [7]; [8] 30% | [7]; [9] 66% | [7]; at 50.0 µM 59.5%

CC(C)C1=CC23CCC4C(C)(C(=O)O)CCCC4(C)C2CC1C1C(=O)OC(=O)C13 (stereo unspecified)
99.6% (active) and 49.5% (inactive): [3]; at 50.0 µM
active: [1]; [8] 93% | [1]; [9] 99% | [1]; at 50.0 µM 99.3% and 99.5% | [2]; [8] 96% | [2]; [9] 100% | [2]; at 50.0 µM 99.5% and 99.7% | [3]; [8] 87% | [3]; [9] 100% | [4]; [8] 85% | [4]; [9] 99% | [4]; at 50.0 µM 99% and 98.5% | [5]; [8] 90% | [5]; [9] 99% | [5]; at 50.0 µM 99% and 99.5%

O=S(=O)(O)c1ccc(-c2c3nc(c(-c4ccc(S(=O)(=O)O)cc4)c4ccc([nH]4)c(-c4ccc(S(=O)(=O)O)cc4)c4nc(c(-c5ccc(S(=O)(=O)O)cc5)c5ccc2[nH]5)C=C4)C=C3)cc1
inactive: [3]; [9] 29% and 51% | [4]; [8] 32% and 40% | [5]; [8] 51% and 64%
80% (active) and 67% (inactive): [4]; [9]
74% (active) and 68% (inactive): [3]; [8]
active: [1]; [9] 94% and 91% | [1]; at 50.0 µM 92.8% and 94.3% | [2]; [8] 72% and 96% | [2]; [9] 97% and 95% | [2]; at 50.0 µM 96.8% and 87.5% | [3]; at 50.0 µM 94.8% and 91.8% | [4]; at 50.0 µM 91.8% and 91.4% | [5]; [9] 92% and 83% | [5]; at 50.0 µM 93.6% and 92.8%
61% (inactive) and 82% (active): [1]; [8]

CCCCCCCc1c(Cl)nc(Cl)nc1Cl
active: [1]; [9] 92% | [1]; at 50.0 µM 78.3% | [2]; [9] 97% | [2]; at 50.0 µM 88.3% | [3]; [9] 96% | [3]; at 50.0 µM 87% | [4]; [9] 78% | [5]; [9] 99% | [5]; at 50.0 µM 76.2% | [7]; [9] 96%
inactive: [1]; [8] 11% | [2]; [8] 12% | [3]; [8] 3% | [4]; [8] 11% | [4]; at 50.0 µM 46% | [5]; [8] 4% | [7]; [8] 16%

— PubChem BioAssay (NCI)
